GLP-1R inv ag: qHTS of GLP-1 Receptor Inverse Agonists (Inhibition Mode); HEK293 GLP-1R CRE-luciferase, luminescence, 24 h; GLP-1R form is constitutively active; Potency, µM (doses to about 38.3 µM), inactives show at the highest dose activity change, negative = inhibition, hits mostly inhibitors; actives 1.6% (n = 410,000); Glucagon-like peptide 1 receptor (Homo sapiens), P43220; AID 624417, 2012; note: % is set by controls: 0 for no effect and ±100 for the full control effect; nearly all actives have a fitted effect of over 55% in size
Target sequence (P43220 whole entry, looked up): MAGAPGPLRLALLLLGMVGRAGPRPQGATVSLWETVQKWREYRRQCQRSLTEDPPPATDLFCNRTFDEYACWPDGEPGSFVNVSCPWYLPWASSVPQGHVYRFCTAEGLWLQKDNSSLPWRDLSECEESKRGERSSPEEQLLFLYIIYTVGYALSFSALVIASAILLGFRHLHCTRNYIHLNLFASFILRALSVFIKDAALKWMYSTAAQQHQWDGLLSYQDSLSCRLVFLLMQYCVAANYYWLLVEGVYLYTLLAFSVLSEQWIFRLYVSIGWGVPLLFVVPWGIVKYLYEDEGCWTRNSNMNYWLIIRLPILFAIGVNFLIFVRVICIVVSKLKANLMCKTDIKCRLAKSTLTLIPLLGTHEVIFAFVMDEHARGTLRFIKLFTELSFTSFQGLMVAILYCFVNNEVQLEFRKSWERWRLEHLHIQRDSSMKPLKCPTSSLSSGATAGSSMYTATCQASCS
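Constitutively active GLP-1R drives a cAMP-responsive luciferase in stably transfected HEK293 cells; test compounds are added after overnight (12 h) attachment and left 24 hr, and signal loss in luminescence marks inhibition.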
Mito fusion act: qHTS Assay for Small Molecule Inhibitors of Mitochondrial Division or Activators of Mitochondrial Fusion; Potency, µM (titrated, usually from 46.1 µM), for the others: top-dose growth rescue (activation), usual class: activators; AID 485298, 2010; actives 0.23% (n = 320,000); S. cerevisiae fusion-defective mutant growth rescue, CellTiterGlo 48 h; note: % of control where 0% means no effect; nearly all actives have a fitted effect of over 45% in size
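Yeast fusion mutant, YPEG (non-fermentable carbon), compound, 48 h at 37C non-permissive; CellTiterGlo added, 10 min RT, luminescence read. Rescued growth = division inhibition.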
BRCA1 expr up: qHTS Assay to Identify Small Molecule Activators of BRCA1 Expression. Potency, µM (top dose mostly 46.1 µM), for the others: top-dose activation, usual class: activators. actives 1.1% (n = 380,000). AID 624202, 2012. MCF7-BRCA1-FFLuc reporter, luminescence, 48 h; response scale: scaled: vehicle 0%, 10 µM genistein 100%; note: nearly all actives have a fitted effect of over 80% in size
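Reporter cells (MCF7, BRCA1 promoter-firefly luciferase) received library compounds across a concentration series for 48 h. End-point luminescence was measured and concentration-effect curves derived after normalization.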
GLP-1R agonist: qHTS of GLP-1 Receptor Agonists; Glucagon-like peptide 1 receptor (Homo sapiens), P43220; HEK293 GLP-1R CRE-luciferase, luminescence, 4-6 h; cells express a hypersensitive GLP-1R form; Potency, µM (series often up to 45.6 µM), for the others: at the highest dose activation, most hits filed as activators; actives 0.007% (n = 380,000); AID 624172, 2012; note: % of control where 0% means no effect
HEK293 tox: qHTS of GLP-1 Receptor Inverse Agonists: Cytotox Screen | HEK293 cAMP-luciferase reporter cells, luminescence, 24 h | actives 0.13% (n = 410,000) | Potency, µM (doses to about 38.3 µM), for the others: at the top dose activity change, negative = inhibition, actives largely listed as inhibitors | AID 624418, 2012;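 note: loss of luciferase light is scored as toxicity; % is set by controls: 0 for no effect and ±100 for the full control effect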
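Here, cytotoxicity is scored as loss of luminescence. The MLSMR collection was tested on cells seeded in medium containing 10% Nu serum, with a 24 hr compound exposure preceded by 12 hours of culture.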
* marks the source's active call; other numbers are inactive results; [ ] = remark or other dose. An excerpt weighted towards active compounds, which were near 2.8% of everything screened. Calls come from the whole dose curve; as a rule, active = well fitted curve in the direction sought with a large enough effect; inconclusive = small, poorly fitted or top-dose-only effect, or another doubt; inactive = no such curve, though single readings can be large; an effect the other way counts as inactive or inconclusive. Potency is the fitted concentration of half-maximal effect.

How did COC(=O)c1ccccc1NC(=O)Cn1nc(C(F)(F)F)c2c1CCCC2 do in these assays?
GLP-1R inv ag: 11.2µM*; HEK293 tox: 1.0%

Results for COc1ccc(C(=O)N2CC(=O)N(CCc3ccccc3)C(=O)C2)cc1OC ?
GLP-1R inv ag: 19.2%; Mito fusion act: -0.4%; BRCA1 expr up: -18.9%; GLP-1R agonist: 9.2%; HEK293 tox: 13.1%

What do the screens show for `Cc1cc(=O)[nH]c(SCC(=O)c2ccc3c(c2)NC(=O)CO3)n1`?
GLP-1R inv ag: 10.5%; Mito fusion act: 1.5%; BRCA1 expr up: -0.6%; GLP-1R agonist: 0.1%; HEK293 tox: 4.0%

What do the screens show for `CC(C)(C)N(Cc1ccccc1)C(=O)CCc1ccccc1`?
GLP-1R inv ag: 22.4µM*; Mito fusion act: 4.3%; BRCA1 expr up: -5.5%; GLP-1R agonist: 5.4%; HEK293 tox: 13.9%

What do the screens show for `CN(CC(=O)Nc1cc(Cl)cc(Cl)c1)Cc1cccs1`?
GLP-1R inv ag: 12.6µM*; Mito fusion act: 8.8%; BRCA1 expr up: -2.3%; GLP-1R agonist: 14.6%; HEK293 tox: -5.4%

How did C[C@@H]1CN([C@H](C)CO)C(=O)c2c(c3ccccc3n2C)-c2ccccc2CO[C@@H]1CN(C)C(=O)Nc1ccc2c(c1)OCO2 do in these assays?
GLP-1R inv ag: inconclusive; BRCA1 expr up: 18.8%; GLP-1R agonist: -7.2%; HEK293 tox: -26.8%

How did Cc1ccnc(NC(=O)C2CCN(S(=O)(=O)c3ccc(C)c(C)c3)CC2)c1 do in these assays?
GLP-1R inv ag: inconclusive; Mito fusion act: 21.0%; BRCA1 expr up: inconclusive; GLP-1R agonist: 11.2%; HEK293 tox: -8.2%

What do the screens show for `O=C(Nc1ccc(Br)cc1)Nc1nc2c(s1)CCCCCC2`?
GLP-1R inv ag: -11.1%; HEK293 tox: -9.8%

How did CC1CCC(NC(=O)c2cc(S(=O)(=O)N3CCCCC3)c[nH]2)CC1 (centres undefined) do in these assays?
GLP-1R inv ag: -28.9%; Mito fusion act: -0.7%; BRCA1 expr up: 0.0%; GLP-1R agonist: 1.6%; HEK293 tox: -9.6%

How did O=C(COC(=O)CC(c1ccccc1)c1ccccc1)NCc1ccc(Cl)cc1 do in these assays?
GLP-1R inv ag: 11.2µM*; Mito fusion act: inconclusive; BRCA1 expr up: -15.9%; GLP-1R agonist: -4.7%; HEK293 tox: 6.0%

How did CCN(C(=O)CSc1nc(-c2ccc(C(C)C)cc2)no1)c1ccccc1 do in these assays?
GLP-1R inv ag: 11.2µM*; HEK293 tox: 3.4%

Results for CCc1nc(N2CCN(C(=S)NCCCOC)CC2)c2c3c(sc2n1)CCCC3 ?
GLP-1R inv ag: 11.2µM*; Mito fusion act: -3.3%; BRCA1 expr up: -68.1%; GLP-1R agonist: -0.9%; HEK293 tox: inconclusive

What do the screens show for `CC(C)C[C@@H](COc1ccccc1)N1CCN(CCc2ccccc2)CCC1=O`?
GLP-1R inv ag: inconclusive; Mito fusion act: -0.5%; BRCA1 expr up: -17.0%; GLP-1R agonist: 11.3%; HEK293 tox: 0.7%

Results for Cc1cc(S(=O)(=O)Nc2cccnc2)c(C)s1 ?
GLP-1R inv ag: 5.5%; Mito fusion act: 1.0%; BRCA1 expr up: -16.7%; GLP-1R agonist: -4.3%; HEK293 tox: 8.8%

Results for COc1cccc2cc(C(=O)Nc3ccccc3Cl)/c(=N/NS(=O)(=O)c3ccccc3)oc12 ?
GLP-1R inv ag: 2.0%; Mito fusion act: -4.8%; BRCA1 expr up: -12.0%; GLP-1R agonist: 10.4%; HEK293 tox: -11.5%

Results for O=[N+]([O-])c1cc(-c2csc(NCCc3nc4cc(Cl)c(N5CCCCC5)cc4n3CCCO)n2)ccc1Cl ?
GLP-1R inv ag: 2.24µM*; BRCA1 expr up: -26.3%; GLP-1R agonist: -1.2%; HEK293 tox: -20.3%

How did CC(C)(C)C(=O)N1CCCC1C(=O)O (centres undefined) do in these assays?
GLP-1R inv ag: 11.7%; Mito fusion act: -10.9%; BRCA1 expr up: -0.6%; GLP-1R agonist: -5.3%; HEK293 tox: -6.3%

How did O=c1c2cc(-c3ccccc3)sc2ncn1/N=C/c1ccco1 do in these assays?
GLP-1R inv ag: 4.5%; Mito fusion act: 0.8%; BRCA1 expr up: 11.2µM*; GLP-1R agonist: -12.2%; HEK293 tox: -4.2%

Results for O=C(CSc1nc2ccccc2n1-c1ccccc1)Nc1ncc(Cl)cc1Cl ?
GLP-1R inv ag: inconclusive; Mito fusion act: 20µM*; BRCA1 expr up: -13.8%; GLP-1R agonist: 1.7%; HEK293 tox: -8.9%

How did COc1cc(NC(=O)N2CCc3nc(Nc4cc(Cl)cc(Cl)c4)ncc3C2)cc(OC)c1OC do in these assays?
GLP-1R inv ag: 10µM*; BRCA1 expr up: -61.6%; GLP-1R agonist: -1.6%; HEK293 tox: inconclusive

How did CC(=O)N1N=C(c2ccc(C)cc2)OC1c1ccc(Br)cc1 (centres undefined) do in these assays?
GLP-1R inv ag: inconclusive; Mito fusion act: 2.3%; BRCA1 expr up: 12.6µM*; GLP-1R agonist: 15.9%; HEK293 tox: 8.7%

What do the screens show for `Cc1cccc(OCC(=O)Nc2ccccc2C(=O)OCc2cc(=O)n3ccsc3n2)c1`?
GLP-1R inv ag: -5.1%; HEK293 tox: 14.7%

What do the screens show for `Cc1ccc(NC(=O)Cc2cccs2)cc1Cl`?
GLP-1R inv ag: inconclusive; Mito fusion act: 3.9%; BRCA1 expr up: 11.2µM*; GLP-1R agonist: 15.9%; HEK293 tox: -2.1%

Results for O=C1c2cccc(Cl)c2C(=O)c2c1cccc2N1CCCC1 ?
GLP-1R inv ag: 6.31µM*; BRCA1 expr up: -42.1%; GLP-1R agonist: 10.1%; HEK293 tox: inconclusive

What do the screens show for `COc1cc2ccccc2cc1C(=O)N(CCN(C)C)c1nc2ccc(C)cc2s1`?
GLP-1R inv ag: 3.98µM*; Mito fusion act: -28.0%; BRCA1 expr up: 0.0%; GLP-1R agonist: 5.6%; HEK293 tox: -13.6%

What do the screens show for `O=C(COc1ccccc1[N+](=O)[O-])Nc1ccc2c(c1)OCO2`?
GLP-1R inv ag: 10.7%; Mito fusion act: 5.1%; BRCA1 expr up: 10µM*; GLP-1R agonist: 8.8%; HEK293 tox: -6.3%

What do the screens show for `O=C(Nc1nnc(CCc2ccccc2)s1)c1cccc(F)c1`?
GLP-1R inv ag: 11.8%; Mito fusion act: -0.1%; BRCA1 expr up: inconclusive; GLP-1R agonist: 1.5%; HEK293 tox: -0.1%

Results for Cc1ccc(N2CCN(C(=O)c3ccccc3Br)CC2)c(C)c1 ?
GLP-1R inv ag: 10µM*; Mito fusion act: 24.9%; BRCA1 expr up: -32.0%; GLP-1R agonist: -20.9%; HEK293 tox: 5.3%

How did COc1ccc(C(=O)/C(=C/N(C)C)S(=O)(=O)c2ccccc2)cc1 do in these assays?
GLP-1R inv ag: 20.8%[7.66 µM]; Mito fusion act: -2.0%; BRCA1 expr up: 3.16µM*; GLP-1R agonist: 8.5%; HEK293 tox: 17.3%[7.66 µM]

Results for COc1ccccc1OCC(=O)Nc1cccc(-c2nnc(-c3ccco3)o2)c1 ?
GLP-1R inv ag: 13.8%[7.66 µM]; Mito fusion act: inconclusive; BRCA1 expr up: 5.01µM*; GLP-1R agonist: 11.0%; HEK293 tox: 16.1%[7.66 µM]

Compound activity deposited in PubChem by National Center for Advancing Translational Sciences (NCATS).
